The text below walks through data of the supplement of paper PMC10127200.

Where a name gives a salt, the structure may show the parent alone.

Common to all, as to experiment: Euclidean distance of Cell Painting phenotypic profile (signed KS, 77 features) to DMSO centroid (dimensionless distance); 5 or 10 uM (library dependent); higher = stronger phenotypic change vs DMSO (phenoactivity)
Holding throughout (details): 48 h

Assay [1] deals with 786-O. In outline: (§1)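 Library compounds were applied at 10 or 5 uM, depending on the library, with 0.1% DMSO final, for 48 h to five cancer lines and a healthy fibroblast line. After staining, cells were imaged confocally at 20X across 9 fields per well, and Harmony extracted 77 features, each scored as a signed Kolmogorov-Smirnov statistic against vehicle wells on the same plate. Phenoactivity is the Euclidean distance between each profile and the median vehicle profile, with profiles first plate-position corrected, correlation-weighted and averaged over replicates at the top dose.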

The test system of assay [2] is A549. The gist of the method:
as §1

Assay [3] relates to DU145. In outline:
as §1

Assay [4] concerns FB. In outline:
as §1

For assay [5], the system named is HEPG2. In outline: as §1
Assay [6] deals with OVCAR4. In outline: as §1

For `CC1(C)S[C@@H]2[C@H](NC(=O)[C@H](N)c3ccccc3)C(=O)N2[C@H]1C(=O)O` [Ampicillin Trihydrate], the Euclidean distance in assay [1] turned out to be 1.3; in assay [2], 1.2; in assay [3] it was 0.921; in assay [4], 0.762; in assay [5] it was 0.667; in assay [6] it was 1.53.
In the case of `NC(=O)c1cn(Cc2c(F)cccc2F)nn1` [Rufinamide], the Euclidean distance came to 1.34 in assay [1]; 1.42 in assay [2]; 0.931 in assay [3]; 1.23 in assay [4]; 0.473 in assay [5]; 1.4 in assay [6].
Take `Nc1nc(=O)c2nc(CNc3ccc(C(=O)N[C@@H](CCC(=O)O)C(=O)O)cc3)cnc2[nH]1` [Folic acid]: the Euclidean distance was determined as 1.19 in assay [1]; 0.776 in assay [2]; 0.987 in assay [3]; 0.817 in assay [4]; 0.743 in assay [5]; 1.25 in assay [6].
`C/C(O)=C(\C#N)C(=O)Nc1ccc(C(F)(F)F)cc1` [Teriflunomide]: the Euclidean distance was 0.702 in assay [1]; 0.732 in assay [2]; 0.988 in assay [3]; 1.1 in assay [4]; 0.844 in assay [5]; 2.02 in assay [6].
Regarding `CCC[C@@H]1C[C@@H](C(=O)N[C@@H]([C@H]2O[C@H](SC)[C@H](O)[C@@H](O)[C@H]2O)[C@@H](C)O)N(C)C1` [Lincomycin HCl], the Euclidean distance in assay [1] turned out to be 1.49; in assay [2] it was 0.984; in assay [3], 0.817; in assay [4] it was 1.01; in assay [5], 0.457; in assay [6] it was 1.31.
On to `C[C@@H]1O[C@@H](O[C@H]2[C@H](Oc3cc(O)c4c(c3)O[C@H](c3ccc(O)cc3)CC4=O)O[C@H](CO)[C@@H](O)[C@@H]2O)[C@H](O)[C@H](O)[C@H]1O` [Naringin], for which the Euclidean distance in assay [1] was 1.25; in assay [2], 1.01; in assay [3], 0.644; in assay [4], 1.2; in assay [5], 0.575; in assay [6], 1.74.
As for `C[C@H](NCc1ccc(OCc2cccc(F)c2)cc1)C(N)=O` [Safinamide Mesylate], the Euclidean distance in assay [1] was found to be 0.672; in assay [2], 0.63; in assay [3] it was 0.559; in assay [4] it was 0.645; in assay [5], 0.55; in assay [6] it was 1.14.
As for `CCC(NC(C)C)C(O)c1ccc(O)c2[nH]c(=O)ccc12` (stereo not given) [Procaterol HCl], the Euclidean distance in assay [1] worked out at 1.23; in assay [2], 1.55; in assay [3], 0.791; in assay [4], 0.891; in assay [5], 2.17; in assay [6], 1.67.
As to `CCOC(=O)[C@@H](N)Cc1ccc(-c2cc(O[C@H](c3ccc(Cl)cc3-n3ccc(C)n3)C(F)(F)F)nc(N)n2)cc1` [Telotristat Etiprate (LX 1606 Hippurate)], the Euclidean distance worked out at 3.69 in assay [1]; 1.52 in assay [2]; 2.43 in assay [3]; 2.23 in assay [4]; 1.13 in assay [5]; 1.3 in assay [6].
`COc1ccc(CCNCC(O)COc2cccc(C)c2)cc1OC` (stereo not given) [Bevantolol hydrochloride]: the Euclidean distance in assay [1] amounted to 1.02; in assay [2], 0.717; in assay [3], 1.07; in assay [4], 1.21; in assay [5], 0.573; in assay [6] it was 1.03.
As to `CNC[C@H](O)c1ccc(O)c(O)c1` [Epinephrine HCl], the Euclidean distance in assay [1] came to 1.19; in assay [2] it was 0.611; in assay [3], 0.9; in assay [4], 0.733; in assay [5], 0.644; in assay [6] it was 0.893.
For `CCCC(C(=O)OCCN(CC)CC)(c1ccccc1)c1ccccc1` [Proadifen HCl], the Euclidean distance was found to be 1.14 in assay [1]; 1.1 in assay [2]; 2.58 in assay [3]; 1.59 in assay [4]; 1.89 in assay [5]; 1.13 in assay [6].
For `N=C(N)Nc1ccc(C(=O)Oc2ccc3cc(C(=N)N)ccc3c2)cc1` [Nafamostat Mesylate], the Euclidean distance amounted to 1.58 in assay [1]; 1.62 in assay [2]; 1.06 in assay [3]; 1.02 in assay [4]; 0.93 in assay [5]; 1.24 in assay [6].
As to `C[C@@H]1COC(Nc2ccc3ncnc(Nc4ccc(OCc5nccs5)c(Cl)c4)c3c2)=N1` [Varlitinib], the Euclidean distance in assay [1] turned out to be 1.45; in assay [2], 1.22; in assay [3], 1.15; in assay [4] it was 1.15; in assay [5] it was 2.16; in assay [6] it was 1.56.
For the molecule `COC1=C2C[C@@H](C)C[C@H](OC)[C@H](O)[C@@H](C)/C=C(\C)[C@H](OC(N)=O)[C@@H](OC)/C=C\C=C(/C)C(=O)NC(=CC1=O)C2=O` [Geldanamycin], the Euclidean distance turned out to be 2.87 in assay [1]; 3.3 in assay [2]; 3.52 in assay [3]; 3.35 in assay [4]; 1.8 in assay [5]; 2.91 in assay [6].
Turning to `Cc1ccc(C(=O)N(CCCN)[C@@H](c2oc3cc(Cl)ccc3c(=O)c2Cc2ccccc2)C(C)C)cc1`, the Euclidean distance in assay [1] worked out at 3.9; in assay [2], 3.16; in assay [3], 3.86; in assay [4], 2.4; in assay [5], 2.19; in assay [6] it was 3.2.
Take `Cc1cc(C(C)(C)C)c(O)c(C)c1CC1=NCCN1` [Oxymetazoline HCl]: the Euclidean distance in assay [1] came to 1.3; in assay [2], 0.82; in assay [3] it was 0.75; in assay [4] it was 1.1; in assay [5], 1.88; in assay [6], 0.83.
Regarding `C[C@H](N)[C@H](O)c1cccc(O)c1` [Metaraminol Bitartrate], the Euclidean distance in assay [1] worked out at 0.87; in assay [2], 0.731; in assay [3] it was 0.8; in assay [4], 1.26; in assay [5], 0.768; in assay [6] it was 0.946.
With `CCCN[C@H]1CCc2nc(N)sc2C1` [Pramipexole 2HCl Monohydrate], the Euclidean distance came to 0.779 in assay [1]; 1.01 in assay [2]; 1.58 in assay [3]; 1.08 in assay [4]; 0.888 in assay [5]; 1.26 in assay [6].
As to `CC[C@H]1OC(=O)[C@H](C)[C@@H](O[C@H]2C[C@@](C)(OC)[C@@H](O)[C@H](C)O2)[C@H](C)[C@@H](O[C@@H]2O[C@H](C)C[C@H](N(C)C)[C@H]2O)[C@](C)(O)C[C@@H](C)[C@@H]2N[C@@H](COCCOC)O[C@H]([C@H]2C)[C@]1(C)O` [Dirithromycin], the Euclidean distance came out at 0.963 in assay [1]; 1.37 in assay [2]; 0.758 in assay [3]; 1.06 in assay [4]; 1.27 in assay [5]; 1.41 in assay [6].
